PubChem BioAssay AID1159580 (chemical genetic matrix, 2015)
The campaign covered roughly 5,500 compounds. About 2,000 (36%) were called active. Inconclusive results (about 18%) are left out. Cut-off read from the data, not from the text of the source: active = normalized growth mostly below about 0.91 (no sharp cut-off); inconclusive = no clear call, values can overlap the other calls; inactive = mostly above about 0.92. The list shows a part of the results.

Assay: chemical genetic growth profiling, strain panel (AID 1159580);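 note: tested at 20 µM; growth read once vehicle control cultures reached saturation at 30 °C; 1 = growth at the plate median or of vehicle wells; lower values mean less growth of the strain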
Settings: S. cerevisiae deletion strains, growth OD

Measured: normalized growth

CC1CC2C3CC(F)C4=CC(=O)C=CC4(C)C3(F)C(O)CC2(C)C1(O)C(=O)CO (centres undefined)
inactive: locus YAL013W, strain DEP1, hits give low values 1.03 | locus YAL021C, strain ccr4, hits give low values 0.997 | locus YAL026C, strain drs2, hits give low values 1 | locus YAL030W, strain snc1, hits give low values 1 | locus YBL061C, strain skt5, hits give low values 0.996 | locus YBR009C, strain hhf1, hits give low values 0.997 | locus YBR021W, strain FUR4, hits give low values 1.03 | locus YBR023C, strain chs3, hits give low values 0.988 | locus YBR171W, strain sec66, hits give low values 0.997 | locus YBR229C, strain ROT2, hits give low values 1.01 | locus YBR231C, strain swc5, hits give low values 0.992 | locus YBR279W, strain paf1, hits give low values 0.989 | locus YCL011C, strain gbp2, hits give low values 0.992 | locus YCL016C, strain dcc1, hits give low values 0.98 | locus YCL029C, strain bik1, hits give low values 1.03 | locus YCL061C, strain MRC1, hits give low values 0.999 | locus YCL069W, strain vba3, hits give low values 1.01 | locus YCR088W, strain abp1, hits give low values 1 | locus YDL005C, strain med2, hits give low values 0.993 | locus YDL035C, strain GPR1, hits give low values 1.05 | locus YDL040C, strain nat1, hits give low values 0.997 | locus YDL074C, strain BRE1, hits give low values 1.09 | locus YDL101C, strain DUN1, hits give low values 1.02 | locus YDL134C, strain PPH21, hits give low values 1.01 | locus YDL185W, strain tfp1, hits give low values 1.03 | locus YDL192W, strain arf1, hits give low values 1.03 | locus YDR001C, strain nth1, hits give low values 1.01 | locus YDR069C, strain doa4, hits give low values 1.01 | locus YDR101C, strain arx1, hits give low values 1.02 | locus YDR137W, strain rgp1, hits give low values 0.995 | locus YDR150W, strain NUM1, hits give low values 1.03 | locus YDR159W, strain sac3, hits give low values 1.01 | locus YDR162C, strain NBP2, hits give low values 1.02 | locus YDR195W, strain ref2 0.968 | locus YDR297W, strain sur2, hits give low values 0.99 | locus YDR318W, strain mcm21, hits give low values 1.05 | locus YDR334W, strain swr1, hits give low values 0.994 | locus YDR335W, strain msn5, hits give low values 1 | locus YDR388W, hits give low values 1.01 | locus YDR392W, strain spt3, hits give low values 0.995 | locus YDR502C, strain sam2, hits give low values 1.02 | locus YEL003W, strain gim4, hits give low values 1.01 | locus YEL037C, strain rad23, hits give low values 1 | locus YEL061C, strain CIN8 (second series), hits give low values 1.01 | locus YEL061C, strain CIN8, hits give low values 1.01 | locus YER015W, strain faa2, hits give low values 1 | locus YER016W, strain bim1, hits give low values 0.995 | locus YER110C, hits give low values 1.03 | locus YER111C, strain swi4, hits give low values 1 | locus YER155C, strain BEM2 (second series), hits give low values 1.03 | locus YER155C, strain BEM2, hits give low values 0.999 | locus YER167W, strain BCK2, hits give low values 1.05 | locus YFR010W, strain ubp6, hits give low values 1.01 | locus YGL078C, strain dbp3, hits give low values 1.02 | locus YGL086W, strain mad1, hits give low values 1.04 | locus YGL167C, strain pmr1, hits give low values 0.991 | locus YGL173C, strain kem1, hits give low values 1.01 | locus YGL227W, strain vid30, hits give low values 0.998 | locus YGL240W, strain doc1, hits give low values 1 | locus YGL248W, strain PDE1, hits give low values 1.01 | locus YGL253W, strain hxk2, hits give low values 0.983 | locus YGR078C, strain PAC10, hits give low values 1.04 | locus YGR135W, strain pre9, hits give low values 1.03 | locus YGR229C, strain SMI1, hits give low values 1.02 | locus YGR252W, strain gcn5, hits give low values 1.06 | locus YHR013C, strain ard1, hits give low values 0.985 | locus YHR027C, strain rpn1, hits give low values 1.01 | locus YHR030C, strain SLT2, hits give low values 1.02 | locus YHR079C, strain IRE1 (second series), hits give low values 1.02 | locus YHR094C, strain hxt1, hits give low values 1.02 | locus YHR129C, strain ARP1, hits give low values 1.01 | locus YHR142W, strain chs7, hits give low values 0.995 | locus YHR200W, strain rpn10, hits give low values 1.03 | locus YIL066C, strain RNR3, hits give low values 1.04 | locus YIL073C, strain SPO22, hits give low values 1.1 | locus YIL125W, strain kgd1, hits give low values 1.02 | locus YIR030C, strain dcg1, hits give low values 1.02 | locus YJL092W, strain hpr5, hits give low values 1 | locus YJL095W, strain BCK1 (second series), hits give low values 0.997 | locus YJL095W, strain BCK1, hits give low values 1.02 | locus YJL115W, strain asf1, hits give low values 1.01 | locus YJL129C, strain trk1, hits give low values 0.997 | locus YJL134W, strain LCB3, hits give low values 1.02 | locus YJL154C, strain vps35, hits give low values 1.01 | locus YJL164C, strain tpk1, hits give low values 1.01 | locus YJL166W, strain qcr8, hits give low values 0.993 | locus YJL168C, strain set2, hits give low values 1.02 | locus YJL187C, strain SWE1 (second series), hits give low values 1.02 | locus YJL187C, strain SWE1, hits give low values 0.986
